{
  "source": "PubChem BioAssay (NCATS)",
  "note": "Inconclusive results are not listed. Where a call stands in place of a potency, no number is given. Calls of active or inactive are those of the source. The call rests on the fitted dose curve; in most records, active means well fitted inhibition curve with a large enough effect; inconclusive means small, poorly fitted or top-dose-only effect; inactive means flat fitted curve, though single readings scatter. Further: nearly all actives have a fitted effect of over 60% in size. Potency means the concentration at half of the fitted maximal effect.",
  "data": [
    {"system": "NIH3T3", "experiment": "Cytotoxic Profiling of Annotated Libraries Using Quantitative High-Throughput Screening (AID 1296008)", "settings": "Five cell lines viability, CellTiter-Glo ATP luminescence, 48-72 h; max response: active compounds read low", "in_short": "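Cells exposed to compounds for 48 or 72 hr at 37 degrees Celsius. Viability read as ATP-coupled luminescence with CellTiter-Glo after 10 min at room temperature.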", "values": [
      {"smiles": "CN1CCC[C@H]1CCO[C@](C)(c1ccccc1)c1ccc(Cl)cc1", "max response": "-18.8% (inactive)"},
      {"smiles": "CC(C)(F)C[C@H](N[C@@H](c1ccc(-c2ccc(S(C)(=O)=O)cc2)cc1)C(F)(F)F)C(=O)NC1(C#N)CC1", "max response": "-18% (inactive)"},
      {"smiles": "COc1ccc2nc3cc(Cl)ccc3c(Nc3cc(CN4CCCC4)c(O)c(CN4CCCC4)c3)c2n1", "max response": "-1.17% (inactive)"},
      {"smiles": "CCC[C@H](Nc1nc(-c2ccc(NC(=O)NCC)c(OC)c2)ncc1C)c1cccnc1", "max response": "-76.8% (inactive)"},
      {"smiles": "N=C1SC(=Cc2ccc(-c3ccc4c(c3)C(=O)NC4=O)o2)C(=O)N1c1ccc(Br)cc1", "max response": "1.79% (inactive)"},
      {"smiles": "CC[C@H](C)n1cc(C)c2c(C(=O)NCc3c(C)cc(C)[nH]c3=O)cc(-c3ccc(N4CCNCC4)nc3)cc21", "outcome": "inactive"},
      {"smiles": "COc1ccc2cc1Oc1ccc(cc1)C[C@H]1c3cc(c(OC)cc3CCN1C)Oc1c(OC)c(OC)cc3c1[C@H](C2)N(C)CC3", "max response": "-30.2% (inactive)"},
      {"smiles": "O=C(C=Cc1ccc(O)cc1)c1ccc(O)cc1O", "max response": "-8.95% (inactive)"},
      {"smiles": "CC(C)c1c(C(=O)Nc2ccccc2)c(-c2ccccc2)c(-c2ccc(F)cc2)n1CC[C@H](O)C[C@@H](O)CC(=O)O", "max response": "-10.9% (inactive)"},
      {"smiles": "CNC(=O)[C@H](Cc1ccccc1)NC(=O)[C@H](CC(C)C)[C@H](CSc1cccs1)C(=O)NO", "max response": "0.205% (inactive)"},
      {"smiles": "COc1c(C)c2c(c(O)c1CC=C(C)CCC(=O)O)C(=O)OC2", "Potency": "3720 nM (active)"},
      {"smiles": "CNC(=O)c1cc(Oc2ccc(NC(=O)Nc3ccc(Cl)c(C(F)(F)F)c3)c(F)c2)ccn1", "max response": "-27% (inactive)"},
      {"smiles": "O=C(Nc1cccc2c(=O)cc(-c3nn[nH]n3)oc12)c1ccc(OCCCCc2ccccc2)cc1", "max response": "-4.19% (inactive)"},
      {"smiles": "Cc1ccc(NC(=O)c2cccc(N(C)C)c2)cc1NC(=O)c1ccc(O)cc1", "max response": "3.99% (inactive)"},
      {"smiles": "CN1C(=O)C[C@H](C(=O)N[C@@H](Cc2cnc[nH]2)C(=O)N2CCC[C@@H]2C(N)=O)NC1=O", "outcome": "inactive"},
      {"smiles": "CN(C)CCCNC(=O)c1ccc(-c2cc(O)c3ncccc3c2)cc1", "max response": "-2.36% (inactive)"},
      {"smiles": "Cc1ccccc1C(=O)c1ccc(Nc2ccc(Br)cc2N)cc1Cl", "max response": "-21.7% (inactive)"},
      {"smiles": "Cc1[nH]c(C=C2C(=O)Nc3ccc(S(=O)(=O)N(C)c4cccc(Cl)c4)cc32)c(C)c1C(=O)N1CCN(C)CC1", "Potency": "9350 nM (active)"},
      {"smiles": "CON(C)C(=O)N1N=C(c2cc(F)ccc2F)S[C@]1(CCCN)c1ccccc1", "max response": "-18.9% (inactive)"},
      {"smiles": "CO[C@H]1O[C@@H]2O[C@@]3(C)CC[C@@H]4[C@@H](C)CC[C@@H]([C@H]1C)[C@@]24OO3", "outcome": "inactive"},
      {"smiles": "COc1ccc(-c2oc3c(CC=C(C)C)c(O)cc(O)c3c(=O)c2O)cc1", "outcome": "inactive"}
    ]},
    {"system": "HACAT", "experiment": "qHTS assay to identify novel small-molecules to repurpose for Merkel cell carcinoma treatment (AID 1296009)", "settings": "MCC and control cell lines, CellTiter-Glo viability, 72 h; at 44.8 µM (top of the series) unless noted", "in_short": "(§1)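 CellTiter-Glo luminescence after 72 hr compound exposure at 37 degree celsius gave cell viability. Libraries NPC and MIPE were run as 8- and 11-point dose responses; RLUs normalized to DMSO (negative) and no-cell (cytotoxicity) controls.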", "values": [
      {"smiles": "CN1CCC[C@H]1CCO[C@](C)(c1ccccc1)c1ccc(Cl)cc1", "outcome": "inactive"},
      {"smiles": "CC(C)(F)C[C@H](N[C@@H](c1ccc(-c2ccc(S(C)(=O)=O)cc2)cc1)C(F)(F)F)C(=O)NC1(C#N)CC1", "outcome": "inactive"},
      {"smiles": "COc1ccc2nc3cc(Cl)ccc3c(Nc3cc(CN4CCCC4)c(O)c(CN4CCCC4)c3)c2n1", "outcome": "inactive"},
      {"smiles": "N=C1SC(=Cc2ccc(-c3ccc4c(c3)C(=O)NC4=O)o2)C(=O)N1c1ccc(Br)cc1", "outcome": "inactive"},
      {"smiles": "CC[C@H](C)n1cc(C)c2c(C(=O)NCc3c(C)cc(C)[nH]c3=O)cc(-c3ccc(N4CCNCC4)nc3)cc21", "outcome": "inactive"},
      {"smiles": "O=C(C=Cc1ccc(O)cc1)c1ccc(O)cc1O", "outcome": "inactive"},
      {"smiles": "CNC(=O)c1cc(Oc2ccc(NC(=O)Nc3ccc(Cl)c(C(F)(F)F)c3)c(F)c2)ccn1", "outcome": "inactive"},
      {"smiles": "O=C(Nc1cccc2c(=O)cc(-c3nn[nH]n3)oc12)c1ccc(OCCCCc2ccccc2)cc1", "outcome": "inactive"},
      {"smiles": "OC(c1cc(C(F)(F)F)nc2c(C(F)(F)F)cccc12)C1CCCCN1", "note": "(stereo not given)", "outcome": "inactive"},
      {"smiles": "Cc1ccc(NC(=O)c2cccc(N(C)C)c2)cc1NC(=O)c1ccc(O)cc1", "outcome": "inactive"},
      {"smiles": "C[C@@H]1[C@H](C)CC[C@]2(C(=O)O)CC[C@]3(C)C(=CC[C@@H]4[C@@]5(C)CC[C@H](O)C(C)(C)[C@H]5CC[C@]43C)[C@@H]12", "outcome": "inactive [at 92 µM]"},
      {"smiles": "COc1ccc(-c2oc3c(CC=C(C)C)c(O)cc(O)c3c(=O)c2O)cc1", "outcome": "inactive"}
    ]},
    {"system": "MCC-13", "experiment": "qHTS assay to identify novel small-molecules to repurpose for Merkel cell carcinoma treatment (AID 1296009)", "settings": "MCC and control cell lines, CellTiter-Glo viability, 72 h; series mostly up to 46 µM", "in_short": "as §1", "values": [
      {"smiles": "CN1CCC[C@H]1CCO[C@](C)(c1ccccc1)c1ccc(Cl)cc1", "Potency": "inactive"},
      {"smiles": "CC(C)(F)C[C@H](N[C@@H](c1ccc(-c2ccc(S(C)(=O)=O)cc2)cc1)C(F)(F)F)C(=O)NC1(C#N)CC1", "Potency": "inactive"},
      {"smiles": "CN[C@H]1[C@@H](O[C@@H]2[C@H](O[C@@H]3[C@@H](O)[C@@H](O)[C@@H](N=C(N)N)[C@@H](O)[C@@H]3N=C(N)N)O[C@H](C)[C@@]2(O)C=O)O[C@@H](CO)[C@@H](O)[C@H]1O", "activity change, negative = cytotoxicity": "0.63% [at 9.22 µM] (inactive)"},
      {"smiles": "COc1ccc2nc3cc(Cl)ccc3c(Nc3cc(CN4CCCC4)c(O)c(CN4CCCC4)c3)c2n1", "Potency": "inactive"},
      {"smiles": "CCCCc1ccc(NS(=O)(=O)c2ccc(C)c(C(=O)N3CCN(c4cccc(C)c4C)CC3)c2)cc1", "Potency": "inactive"},
      {"smiles": "CCC[C@H](Nc1nc(-c2ccc(NC(=O)NCC)c(OC)c2)ncc1C)c1cccnc1", "Potency": "46.9 nM (active)"},
      {"smiles": "N=C1SC(=Cc2ccc(-c3ccc4c(c3)C(=O)NC4=O)o2)C(=O)N1c1ccc(Br)cc1", "Potency": "inactive"},
      {"smiles": "CC[C@H](C)n1cc(C)c2c(C(=O)NCc3c(C)cc(C)[nH]c3=O)cc(-c3ccc(N4CCNCC4)nc3)cc21", "Potency": "inactive"},
      {"smiles": "COc1ccc2cc1Oc1ccc(cc1)C[C@H]1c3cc(c(OC)cc3CCN1C)Oc1c(OC)c(OC)cc3c1[C@H](C2)N(C)CC3", "Potency": "inactive"},
      {"smiles": "O=C(C=Cc1ccc(O)cc1)c1ccc(O)cc1O", "Potency": "inactive"},
      {"smiles": "CC(C)c1c(C(=O)Nc2ccccc2)c(-c2ccccc2)c(-c2ccc(F)cc2)n1CC[C@H](O)C[C@@H](O)CC(=O)O", "Potency": "inactive"},
      {"smiles": "CC1(C)C(N(O)C(=O)Nc2ccc(Cl)cc2)N(c2ccc(Cl)cc2)C(=O)N1CC(=O)NN=CC=Cc1ccc([N+](=O)[O-])o1", "note": "(stereo not given)", "Potency": "inactive"},
      {"smiles": "CNC(=O)[C@H](Cc1ccccc1)NC(=O)[C@H](CC(C)C)[C@H](CSc1cccs1)C(=O)NO", "Potency": "inactive"},
      {"smiles": "CC1(C)OC2CC3C4CC(F)C5=CC(=O)C=CC5(C)C4C(O)CC3(C)[C@]2(C(=O)CO)O1", "note": "(stereo not given in full)", "Potency": "inactive"},
      {"smiles": "O=C(Nc1cccc2c(=O)cc(-c3nn[nH]n3)oc12)c1ccc(OCCCCc2ccccc2)cc1", "Potency": "inactive"},
      {"smiles": "Clc1ccc(COC(Cn2ccnc2)c2ccc(Cl)cc2Cl)c(Cl)c1", "note": "(stereo not given)", "Potency": "inactive"},
      {"smiles": "CN(C)CC[C@H](CSc1ccccc1)Nc1ccc(S(=O)(=O)NC(=O)c2ccc(N3CCN(Cc4ccccc4-c4ccc(Cl)cc4)CC3)cc2)cc1[N+](=O)[O-]", "Potency": "inactive"},
      {"smiles": "OC(c1cc(C(F)(F)F)nc2c(C(F)(F)F)cccc12)C1CCCCN1", "note": "(stereo not given)", "Potency": "inactive"},
      {"smiles": "CN1CCc2c(n(Cc3ccc(C(=O)NO)cc3)c3ccccc23)C1", "Potency": "inactive"},
      {"smiles": "CC(C)C[C@@H](C(=O)N[C@H](C(=O)OC1CCCC1)c1ccccc1)[C@H](O)C(=O)NO", "Potency": "inactive"},
      {"smiles": "Cc1ccc(NC(=O)c2cccc(N(C)C)c2)cc1NC(=O)c1ccc(O)cc1", "Potency": "inactive"},
      {"smiles": "CN(C)S(=O)(=O)c1ccc2c(c1)C(=Cc1cc3c([nH]1)CCCC3)C(=O)N2", "Potency": "inactive"},
      {"smiles": "O=C1CN2Cc3c(ccc(Cl)c3Cl)N=C2N1", "Potency": "inactive"},
      {"smiles": "CN1C(=O)C[C@H](C(=O)N[C@@H](Cc2cnc[nH]2)C(=O)N2CCC[C@@H]2C(N)=O)NC1=O", "Potency": "inactive"},
      {"smiles": "CN(C)CCCNC(=O)c1ccc(-c2cc(O)c3ncccc3c2)cc1", "Potency": "inactive"},
      {"smiles": "Cc1ccccc1C(=O)c1ccc(Nc2ccc(Br)cc2N)cc1Cl", "Potency": "inactive"},
      {"smiles": "CNC1CCC(N(Cc2cccc(-c3ccncc3)c2)C(=O)c2sc3ccccc3c2Cl)CC1", "note": "(stereo not given)", "Potency": "inactive"},
      {"smiles": "C[C@@H]1[C@H](C)CC[C@]2(C(=O)O)CC[C@]3(C)C(=CC[C@@H]4[C@@]5(C)CC[C@H](O)C(C)(C)[C@H]5CC[C@]43C)[C@@H]12", "Potency": "inactive"},
      {"smiles": "CON(C)C(=O)N1N=C(c2cc(F)ccc2F)S[C@]1(CCCN)c1ccccc1", "Potency": "9.3 nM (active)"},
      {"smiles": "CO[C@H]1O[C@@H]2O[C@@]3(C)CC[C@@H]4[C@@H](C)CC[C@@H]([C@H]1C)[C@@]24OO3", "Potency": "inactive"},
      {"smiles": "Fc1ccc(C(c2ccc(F)cc2)N2CCN(CC=Cc3ccccc3)CC2)cc1", "Potency": "inactive"},
      {"smiles": "COc1ccc(-c2oc3c(CC=C(C)C)c(O)cc(O)c3c(=O)c2O)cc1", "Potency": "inactive"}
    ]}
  ]
}
